Assay results published in publication PMC4336329 (PLoS ONE, 2015).
Out of some 310,000 compounds screened, about 14,000 (4.5%) showed an effect of 50% or more. The effect is printed as a negative number. The full list was thinned out, with strong results kept by preference.

target: human ether-à-go-go-related gene (hERG) potassium channel (human, UniProt Q12809); assay: primary screen, population patch clamp on CHO cells stably expressing hERG; higher = less effect of the substance
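Also: peak tail current of the secondary pulse compared with the same well before compound.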

Sequence of human ether-à-go-go-related gene (hERG) potassium channel (Q12809 whole entry, looked up): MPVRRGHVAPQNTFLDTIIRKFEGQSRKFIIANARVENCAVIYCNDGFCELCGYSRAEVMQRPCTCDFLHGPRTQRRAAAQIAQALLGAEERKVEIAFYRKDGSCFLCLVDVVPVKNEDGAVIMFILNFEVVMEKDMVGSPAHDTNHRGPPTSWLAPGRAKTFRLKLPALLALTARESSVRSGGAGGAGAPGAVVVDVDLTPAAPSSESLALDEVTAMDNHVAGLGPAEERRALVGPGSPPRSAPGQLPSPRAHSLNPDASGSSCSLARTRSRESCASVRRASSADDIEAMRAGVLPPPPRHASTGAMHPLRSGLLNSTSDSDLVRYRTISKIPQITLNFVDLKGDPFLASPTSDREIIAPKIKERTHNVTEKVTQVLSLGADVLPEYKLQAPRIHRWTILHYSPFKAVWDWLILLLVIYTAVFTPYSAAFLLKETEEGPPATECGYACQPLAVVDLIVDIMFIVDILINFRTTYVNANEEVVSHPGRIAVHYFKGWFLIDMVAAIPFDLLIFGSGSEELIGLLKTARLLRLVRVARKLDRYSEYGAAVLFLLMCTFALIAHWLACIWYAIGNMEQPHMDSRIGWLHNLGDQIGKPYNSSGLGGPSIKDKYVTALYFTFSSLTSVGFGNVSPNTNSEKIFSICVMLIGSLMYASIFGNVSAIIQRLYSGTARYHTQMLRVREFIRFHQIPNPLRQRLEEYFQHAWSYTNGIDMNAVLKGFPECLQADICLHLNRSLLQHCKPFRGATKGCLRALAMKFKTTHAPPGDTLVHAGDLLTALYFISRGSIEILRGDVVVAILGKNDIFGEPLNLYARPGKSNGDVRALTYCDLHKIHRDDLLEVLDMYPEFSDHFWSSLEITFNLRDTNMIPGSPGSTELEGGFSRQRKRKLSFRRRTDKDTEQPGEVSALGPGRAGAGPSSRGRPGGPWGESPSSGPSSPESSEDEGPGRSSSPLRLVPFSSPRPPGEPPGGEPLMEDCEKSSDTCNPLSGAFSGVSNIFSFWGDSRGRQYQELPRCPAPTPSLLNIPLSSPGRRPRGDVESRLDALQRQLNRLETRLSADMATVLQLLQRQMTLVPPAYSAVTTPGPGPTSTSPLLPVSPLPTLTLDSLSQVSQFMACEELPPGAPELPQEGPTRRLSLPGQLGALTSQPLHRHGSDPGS

| SMILES | hERG current change (%, negative = inhibition) at 10uM |
| --- | --- |
| CCCn1cc(CN2CCCC(CNC(=O)c3ccc(F)cc3)C2)c(C)n1 (centres unmarked) | -25.5% |
| COc1ccc(/C=c2\sc3nc(-c4ccccc4OC)nn3c2=O)c(OC)c1 | 9.67% |
| Cc1nc2ccccc2c(C)c1CC(=O)N(C)CC(=O)Nc1cccc(F)c1 | -55.9% |
| O=C(NNC(=S)Nc1ccccc1Cl)c1ccccc1 | 5.93% |
| O=[N+]([O-])c1ccc(N2CCN(CCO)CC2)c2ncccc12 | -45.4% |
| O=C(Nc1ccccc1)/C(=C/c1cccnc1)NC(=O)c1ccco1 | -4.49% |
| CSc1ccc(S(=O)(=O)NCC(=O)OCC(=O)NCc2ccco2)cc1[N+](=O)[O-] | -61.7% |
| CCOC(=O)C1=NN(c2ccc(F)cc2)C2=NC(C)=C(C(=O)OC)C(c3cccs3)N12 (centres unmarked) | -2.17% |
| O=C(Nc1cccc(Oc2ccc3c(c2)C(=O)NC3=O)c1)c1ccco1 | -21.8% |
| Cn1c(O)c(/C=C2\N=c3ccccc3=C2CCNC(=S)NC2CC2)c(=O)n(C)c1=O | -44.6% |
| O=C1c2ccccc2C(=O)N1CCCCN(C(=O)c1cc2ccccc2oc1=O)c1ccc(F)cc1F | 1.03% |
| COc1ccc(C(CNCC(O)COc2c(C)ccc(C)c2C)N(C)C)cc1 (centres unmarked) | -44.1% |
| COc1ccc2c(c1)C=C(C(=O)OCc1cccnc1)CO2 | 3.63% |
| CCCNC(=S)Nc1ccc(Nc2ccccc2)cc1 | -15% |
| COc1ccc(-c2nc(Cn3c(SCc4ccc(C)cc4)nc4ccncc43)c(C)o2)cc1OC | -52% |
| CC(C)C(NC(=O)c1ccco1)C(=O)NCC(c1ccco1)N1CCCCC1 (centres unmarked) | 20% |
| O=C(c1ccco1)N1CCN(C(=O)c2ccccc2[N+](=O)[O-])CC1 | 22.4% |
| O=C(Nc1ccccc1)c1ccco1 | 15% |
| CC(CCN1CCN(c2ccccc2)CC1)c1ccccc1.Cl (centres unmarked) | -54.6% |
| COC(=O)C(Cc1ccccc1)NC(=O)c1cc(=O)[nH]c2ccccc12 (centres unmarked) | 17.6% |
| CCC(c1nnnn1C1CCCCC1)N1CCN(C(=O)c2ccco2)CC1.Cl (centres unmarked) | -11.4% |
| Cc1ccccc1N1CCN(C2CCCN(C(=O)c3noc4c3CCCC4)C2)CC1 (centres unmarked) | -63.5% |
| COc1cc(C(C)=O)ccc1OCC(=O)Nc1ccc(C)c(S(=O)(=O)N2CCCCCC2)c1 | -26.3% |
| CN1C(=O)C(CC(=O)Nc2ccccc2F)N(NC(=O)c2ccc(Br)cc2)C1=S (centres unmarked) | 6.5% |
| O=C(Cn1ncc2c(=O)oc3ccccc3c21)N1CCN(C(=O)c2ccco2)CC1 | -73.6% |
| CC(C)(C)NC(=O)C(c1ccc(O)cc1)N(C(=O)CCC(=O)Nc1nccs1)c1cccc(F)c1 (centres unmarked) | 16.8% |
| COc1ccc(N2CCN(c3cc(C)c4ccc(O)cc4n3)CC2)cc1 | -24.4% |

| SMILES | hERG current change (%, negative = inhibition) at 10uM |
| --- | --- |
| Cc1ccccc1N1CCN(C2CCCN(C(=O)CCC(F)(F)F)C2)CC1 (centres unmarked) | -47.3% |
| O=C(c1ccncc1)N1CCN(C(=O)c2cccs2)CC1 | 6.46% |
| COc1ccc(C2C3=C(CCCC3=O)N(CC(=O)O)C3=C2C(=O)CCC3)cc1Cl | 23.8% |
| Cc1c(NC(=O)c2cccc(F)c2)c(=O)n(-c2ccccc2)n1C | 20.5% |
| O=C(Nc1nc2ccccc2s1)C1CCN(C(=O)c2ccco2)CC1 | -41.9% |
| CN(/N=C/c1cccc(Br)c1)C1=NS(=O)(=O)c2ccccc21 | -11.8% |
| N=c1c(C(=O)NCC2CCCO2)cc2c(=O)n3ccccc3nc2n1Cc1ccc(Cl)cc1 (centres unmarked) | -77.2% |
| Cn1c(=O)n(CCCOc2ccc(Br)cc2)c2ccccc21 | -3.96% |
| N/C(Cc1ccc([N+](=O)[O-])cc1)=N\OC(=O)C(c1ccccc1)c1ccccc1 | -66.9% |
| COc1cccc(CC2(CO)CCCN(Cc3ccc4c(c3)OCCO4)C2)c1 (centres unmarked) | -58.5% |
| Cc1ccc(N(Cc2ccc(C(=O)NCCSc3ccccn3)cc2)S(C)(=O)=O)cc1C | -4.82% |
| COc1ccccc1N1CCN(CCCn2c(=S)[nH]c3ccccc3c2=O)CC1 | -61.6% |
| Cc1cc(C)nc(/N=C(\N)Nc2cccc(OCc3ccccc3)c2)n1 | -74.1% |
| NC(=O)C1CCN(C(=S)NC2CC3C=CC2C3)CC1 (centres unmarked) | 16.2% |
| COC(=O)[C@@]12CCCN1[C@H](c1ccc(-c3ccccc3)cc1)[C@H]1C(=O)N(C)C(=O)[C@H]12.O=C(O)C(F)(F)F | -14.2% |
| Cc1cc(C)cc(SCc2noc(C(=O)NC(C)C)c2C(=O)O)c1 | 33.6% |
| Cc1ccccc1CNC(=O)Cn1cnc(S(=O)(=O)N2CCCC2)c1 | 6.06% |
| O=C(COC(=O)c1cc([N+](=O)[O-])ccc1N1CCOCC1)c1ccc(Br)cc1 | -44.6% |
| CC(C)CC(=O)CN1C(=O)C2(OCCO2)c2ccccc21 | 13.2% |
| CN(CCO)C(=O)c1cccc2c1-c1ccccc1C2=O | 4.12% |
| CN(Cc1ccccc1)C(=O)C1CCN(S(=O)(=O)c2ccc(-n3cnnn3)cc2)CC1 | -75.2% |
| Brc1ccc(C2=Nn3cnnc3SC2)cc1 | 13.6% |
| COc1ccc2nc(C)c3c(c2c1)OC(C(C)(Cl)Br)C3 (centres unmarked) | -34% |
| CN(CC1CCCN(CCc2ccc(Cl)cc2)C1)C(=O)c1ccco1 (centres unmarked) | -25.5% |
| Cc1cccc2cc(CN(CCc3ccccc3)C(=O)N3CCOCC3)c3nnnn3c12 | 12.5% |
| c1ccc(C2c3[nH]c4ccccc4c3CCN2Cc2cccn2-c2cccnc2)nc1 (centres unmarked) | -23.7% |
| N/C(=N\OC(=O)/C=C/c1ccccc1)c1cccnc1 | -5.4% |

| SMILES | hERG current change (%, negative = inhibition) at 10uM |
| --- | --- |
| COc1cc2cc(CN(CCCN3CCOCC3)C(=O)Nc3ccc(F)cc3)c(=O)[nH]c2cc1OC | -33.2% |
| CSCC[C@H](NC(=O)OC(C)(C)C)c1nnc(SCC(=O)Nc2c(C)cccc2C)o1 | -14.5% |
| CC1(c2ccccc2)NC(=O)N(CC(=O)Nc2ccccc2C(=O)NC2CC2)C1=O (centres unmarked) | -22.5% |
| Cc1nonc1OCCNCCNc1ccccc1[N+](=O)[O-] | -23.4% |
| Cc1ccc2nc(SCC(=O)N3CC(C)OC(C)C3)nc(=O)n2c1 (centres unmarked) | -13% |
| O=C(CN1CCOCC1)Nc1ncc(Cc2cccc3ccccc23)s1 | -23.3% |
| O=C(N/N=C/c1ccccn1)C(O)c1ccccc1 (centres unmarked) | 9.82% |
| O=C(NC1CCCC1)C(c1ccncc1)N(Cc1ccccc1)C(=O)Cc1cccs1 (centres unmarked) | -14.1% |
| COC(=O)c1c(NC(=O)C2CCCCC2)sc2c1CCN(C(C)C)C2.Cl | -16.5% |
| CCOc1cc2c(cc1OCC)-n1cccc1C(c1cccc([N+](=O)[O-])c1)NC2.Cl (centres unmarked) | -59.9% |
| Cc1nn(-c2ccccc2)cc1/C=N/O | 0.476% |
| Cc1cc(C)cc(NS(=O)(=O)c2ccc(NC(=O)C3CCCCC3C(=O)O)cc2)c1 (centres unmarked) | 2.18% |
| Fc1ccccc1CSc1nnc2ccc(-c3ccncc3)nn12 | -43.1% |
| CSc1ncc(CN2CCCC(C(=O)c3sccc3C)C2)cn1 (centres unmarked) | -55.2% |
| c1ccc(-c2nnc(SCc3nc4ccccc4[nH]3)n2Cc2ccco2)nc1 | -8.18% |
| CCN(CC(=O)NCc1cccs1)C(=O)c1ccc(-c2ccccc2F)o1 | -71.6% |
| CCN(CC)CCCNC(=O)c1ccc(CS(=O)(=O)c2ccccc2OC)o1 | 16.3% |
| COc1ccc(C(=O)NCC(=O)OCC(=O)Nc2cccc(S(=O)(=O)N3CCCC3)c2)cc1 | -15.8% |
| Cc1ccc(S(=O)(=O)n2nc(C)c(Br)c2C)c(C)c1C | 20.8% |
| COc1cccc(-n2c(O)c(C=NCc3ccccn3)c3ccccc3c2=O)c1 | -26.2% |
| O=C(c1ccc(Cl)cc1)C1CCCN(Cc2ccc3c(c2)OCCO3)C1 (centres unmarked) | -73.5% |
| Cc1ccc(NS(=O)(=O)c2ccc(C(=O)NCc3ccccn3)cc2)cc1 | 18.8% |
| COc1ccc(OCCCC(=O)OCC(=O)c2ccc3c(c2)NC(=O)CO3)cc1 | 15.7% |
| COc1ccc(/C=N/NC(=O)CN(c2ccc(OC)cc2)S(=O)(=O)c2ccccc2)cc1 | -7.15% |
| Cc1cc(-c2onc(C)c2C(=O)Oc2ccc(Cl)cc2)no1 | -2.56% |
| O=S(=O)(c1ccc(N2CCOCC2)cc1)N1CCOCC1 | -5.96% |
